Measurements reported in PubChem BioAssay (NCI).
The panel holds about 79,000 compounds, 15% with a hit somewhere; the sample as a whole holds those more often. Rule as the data show it: active = growth inhibition above about 70%; inactive = the rest.

What was measured:
[1] = NCI Yeast Anticancer Drug Screen. Data for the rad50 strain (AID 155);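 also: 0% = growth of vehicle-only cultures of the same strain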; conditions: S. cerevisiae rad50 strain growth inhibition; at 50.0 µM; hits give high values
In short: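 Compounds were tested on a yeast strain with an engineered DNA damage repair alteration; the reported value is growth inhibition normalised to vehicle treatment.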

[2] = NCI Yeast Anticancer Drug Screen. Data for the mec2-1 strain (AID 157); conditions: S. cerevisiae mec2-1 strain, at 50.0 µM, hits give high values
In short: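 mec2-1 yeast strain, carrying an alteration in DNA damage repair or cell cycle control, was exposed to compounds; growth inhibition was measured relative to vehicle-treated controls.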

[3] = NCI Yeast Anticancer Drug Screen. Data for the sgs1 mgt1 strain (AID 161);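 also: 0% = growth of cultures given vehicle only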; conditions: S. cerevisiae sgs1 mgt1 strain, at 50.0 µM, hits give high values
In short: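 Compounds are added to genetically altered yeast, and growth is compared with cultures given vehicle alone to give percent inhibition.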

[4] = NCI Yeast Anticancer Drug Screen. Data for the cln2 rad14 strain (AID 165);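 also: 0% = growth equal to vehicle treated cultures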; conditions: S. cerevisiae cln2 rad14 strain, at 50.0 µM, hits give high values
In short: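 Yeast carrying cln2 and rad14 alterations (cell cycle control and DNA damage repair) were exposed to compounds. Growth inhibition was measured against vehicle-treated controls.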

[5] = NCI Yeast Anticancer Drug Screen. Data for the bub3 strain (AID 167); conditions: S. cerevisiae bub3 mutant strain, at 50.0 µM, hits give high values
In short: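 Growth of a checkpoint-deficient yeast mutant is measured after compound exposure. Values represent inhibition relative to vehicle.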

[6] = NCI Yeast Anticancer Drug Screen. Data for the mlh1 rad18 strain (AID 175); conditions: S. cerevisiae mlh1 rad18 strain growth inhibition; at 50.0 µM; hits give high values
In short: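 Growth inhibition of the yeast strain was measured after compound exposure and expressed relative to vehicle-treated controls. The strain carries defined defects in DNA damage repair.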

Measured: growth inhibition

O=c1cc(-c2ccccc2)nc2cc(-c3ccco3)[nH]n12
inactive: [1] -8.1% | [2] -14.7% | [3] -6.05% | [4] 7.9% | [5] -2.6% | [6] -3.85%

CC(C)=CC(=O)OC(=O)C=C(C)C
inactive: [1] -25.3% | [2] -48.4% | [3] -21.2% | [4] 1.8% | [5] -36.6% | [6] -8.65%

Cc1cc(NC(=O)CSCC(=O)O)no1
inactive: [1] -19.2% | [2] -34.5% | [3] -2.45% | [4] 7.8% | [5] -7.8% | [6] -2.75%

CN(c1ccccc1)c1ncnc2c1ncn2C
inactive: [1] 2.65% | [2] -0.65% | [3] 1.75% | [4] -4.7% | [5] 29.9% | [6] 4.1%

CCCCC(CC)COC(C)=O (centres undefined)
inactive: [1] 14.4% | [2] -13.5% | [3] 2.15% | [4] 5.2% | [5] 12% | [6] 13.8%

COc1cc(OC)c2ccc(=O)oc2c1
inactive: [1] 27.2% | [2] 8.4% | [3] 16.1% | [4] 6.75% | [5] 38.5% | [6] 24.1%

NC(C(=O)O)C(O)c1ccco1 (centres undefined)
inactive: [1] 6.6% | [2] -0.1% | [3] 3.95% | [4] 13.8% | [5] 3.75% | [6] 6.75%

Cc1ccccc1C1N=C2Oc3ccccc3C=C2C(=O)N1 (centres undefined)
inactive: [1] 10.7% | [2] -11.8% | [3] 0.6% | [4] -9.55% | [5] -17.4% | [6] -32.5%

O=C(CCl)N1CCN(C/C=C/c2ccccc2)CC1
inactive: [1] 8.15% | [2] -0.05% | [3] 19.1% | [4] -3.95% | [5] 39.9% | [6] 28.5%

Nc1ccc(N=Nc2ccc(O)cc2)c(N)n1
inactive: [1] -15.7% | [2] -20.1% | [3] -16.7% | [4] 2.85% | [5] 22.7% | [6] -4.7%

COc1ccc(-c2cc3c(nn2)-c2ccccc2C3=O)cc1
inactive: [1] 1.1% | [2] -16.7% | [3] -13% | [4] -10.4% | [5] -19.1% | [6] 5.45%

CCCCNC(=O)C(=O)NCCCC
inactive: [1] 10.8% | [2] 7.2% | [3] 4.6% | [4] 28.6% | [5] 7% | [6] 1.75%

Cc1ccc(C(=O)c2ccccc2)c(C)c1
inactive: [1] 8.65% | [2] -1.75% | [3] 0.6% | [4] -10.4% | [5] -2.5% | [6] 28.6%

O=C(OCC(O)C1OC(c2ccccc2)OC(COC(=O)c2ccccc2)C1O)c1ccccc1 (centres undefined)
inactive: [1] 5.85% | [2] 4.85% | [3] 13.6% | [4] 16.6% | [5] 1% | [6] 11.9%

NCCCN
inactive: [1] 8.9% | [2] -7.05% | [3] -11.1% | [4] -5.9% | [5] 3.6% | [6] 6.55%

CCn1c(=O)n(C)c2c(=O)n(C)c(=O)n(C)c21
inactive: [1] 21.6% | [2] -3.8% | [3] -13.3% | [4] 1% | [5] 1.4% | [6] 2.2%

Cc1ccc(/C(C#N)=C/c2ccc3c(c2)OCO3)cc1
inactive: [1] 23.6% | [2] 25.5% | [3] 26.3% | [4] -14.3% | [5] 47.8% | [6] 21.2%

O=C1C=C(O)C(=O)C=C1O
inactive: [1] 4.45% | [2] -10.2% | [3] 14.9% | [4] 0.4% | [5] -2.35% | [6] 28.5%

COc1ccc(/C(C#N)=C2C=C/C(=N/O)c3ccccc3\2)cc1
inactive: [1] -5.15% | [2] 14.6% | [3] 8.75% | [4] -22.2% | [5] 9.25% | [6] 19.9%

CCOc1ccc(Br)cc1/C=N\N=C\c1cc(Br)ccc1OCC
inactive: [1] -9.15% | [2] -29.2% | [3] -1.65% | [4] 13.3% | [5] 4.25% | [6] -10.3%

Cc1cccc([N+](=O)[O-])c1Cl
inactive: [1] -39.2% | [2] -72.5% | [3] -36.5% | [4] 10.6% | [5] -30.8% | [6] -17.6%

Cc1ccc(Cl)cc1N1C(=O)CC(Sc2ccccc2N)C1=O (centres undefined)
inactive: [1] 21.9% | [2] -2.8% | [3] 28.4% | [4] 8.65% | [5] 30.8% | [6] 20.2%

C=CCNc1nnc(C)s1
inactive: [1] 14.9% | [2] 19.7% | [3] -21.6% | [4] -16.2% | [5] -15% | [6] -5.35%

Cc1c(C(=O)O)c(=O)n(-c2ccccc2)n1C
inactive: [1] 3.1% | [2] -10.2% | [3] -8.75% | [4] 11% | [5] -16.9% | [6] 13.6%

CCOC(=O)C1=C(C)NC(=O)NC1c1cccs1 (centres undefined)
inactive: [1] -11.2% | [2] -26.9% | [3] -14.4% | [4] 5.5% | [5] -14.2% | [6] -20.1%

CCCCCCCCOC(=O)c1ccccn1
inactive: [1] -6.75% | [2] 0.3% | [3] -8.05% | [4] -59% | [5] 16.6% | [6] -3.2%

N/N=C(/Cc1ccccc1)NNC(N)=S
inactive: [1] 1.95% | [2] -13.7% | [3] -26.6% | [4] -4.2% | [5] -12% | [6] -0.45%

COC(=O)c1ccc(C(C)C)cc1
inactive: [1] 2.95% | [2] 11.8% | [3] -1.35% | [4] 16.1% | [5] 0.3% | [6] 4.05%

O=[N+]([O-])c1cccc(C(F)(F)F)c1
inactive: [1] -3.9% | [2] -12.1% | [3] -9.1% | [4] -23.9% | [5] 34.3% | [6] -9.85%

NCC(=O)CCC(=O)O
inactive: [1] 6.3% | [2] -3.7% | [3] 0.5% | [4] -4.95% | [5] -0.85% | [6] -1.4%

Cc1ccc(/C=C2\SC(=S)N(c3ccc(F)cc3)C2=O)o1
inactive: [1] 14.7% | [2] 10.9% | [3] 28.4% | [4] 17.4% | [5] 15.8% | [6] 23.9%

O=C(O)c1cccc([N+](=O)[O-])c1O
inactive: [1] -41.4% | [2] 1.35% | [3] 8.95% | [4] -0.7% | [5] -0.8% | [6] 14.4%

COC(=O)c1cc(-c2ccc(Cl)c(Cl)c2)[nH]c(=O)c1C#N
inactive: [1] -16.9% | [2] -18.9% | [3] -27.9% | [4] 21.7% | [5] -21.9% | [6] 18.6%

CCOC(=O)Nc1nn[nH]n1
inactive: [1] 7.75% | [2] 1.35% | [3] 32% | [4] 4.15% | [5] -4.95% | [6] 3.65%

C/C=C/CC(C)C(O)C1C(=O)NC(CC)C(=O)N(C)CC(=O)N(C)C(CC(C)C)C(=O)NC(C(C)C)C(=O)N(C)C(CC(C)C)C(=O)NC(C)C(=O)NC(C)C(=O)N(C)C(CC(C)C)C(=O)N(C)C(CC(C)C)C(=O)N(C)C(C(C)C)C(=O)N1C (centres undefined)
inactive: [1] 17.3% | [2] 8.3% | [3] -5.45% | [4] 25.6% | [5] 22.7% | [6] 18.1%

CC1(c2ccccc2)NC(=O)NC1=O (centres undefined)
inactive: [1] 26.7% | [2] -8.85% | [3] 0.8% | [4] -1.3% | [5] -7.65% | [6] 23.9%

COCCOCCCl
inactive: [1] 10% | [2] -19.3% | [3] -12.5% | [4] -7.95% | [5] -6.5% | [6] -6.7%

c1ccc(/C(=N\N=C(/c2ccccc2)c2cccs2)c2cccs2)cc1
inactive: [1] 18.3% | [2] -23.1% | [3] 25.7% | [4] -2.8% | [5] 23.6% | [6] 10.6%

CN(C)C(C)(C)CC(C)(C)C
inactive: [1] 35.7% | [2] 4% | [3] 15.7% | [4] 4.85% | [5] 17.3% | [6] 26.6%

Nc1ncnc2[nH]ncc12
inactive: [1] -0.9% | [2] 25.5% | [3] 37% | [4] -2.6% | [5] 4.7% | [6] 14.1%

COc1ncnc2c1cnn2C
inactive: [1] 7.6% | [2] 3.6% | [3] 13.3% | [4] -35.1% | [5] -3.85% | [6] 2.9%

O=S(=O)(O)CC(O)CN1CCN(CCO)CC1 (centres undefined)
inactive: [1] -18.9% | [2] -35.8% | [3] -36.8% | [4] 5.45% | [5] -23.9% | [6] -6.3%

c1ccc(Cc2ccccc2)cc1
inactive: [1] 12.8% | [2] 39.2% | [3] -21.8% | [4] 1.5% | [5] -1.1% | [6] 1.15%

CC1=NN(c2ccccc2)C(=O)/C1=C\N1CC(=O)NC1=S
inactive: [1] -50.9% | [2] -46% | [3] -11.3% | [4] 5.45% | [5] -49% | [6] -30.4%
